Measurements from the supplement of paper PMC12067093, “Discovery and optimisation of a covalent ligand for TRIM25 and its application to targeted protein ubiquitination” (Chemical Science, 2025).
Of roughly 21,000 targets only a part is listed; those with the largest changes were picked by preference.

Compound: CC1Cc2ccccc2N1C(=O)C1CCCN(C1)C(=O)CCl (mixture of isomers) [TRIM25 ligand 11 (diastereomer mixture)]
Assay: probe-labelled cysteine peptide fold change vs DMSO (competition) (log2 fold change); higher = less target engagement (more negative = stronger competition)
Conditions: THP-1, incubation time: 4 h
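Note: competitive chemoproteomic profiling in live THP-1 cells with an iodoacetamide desthiobiotin (IA-DTB) probe, comparing probe-labelled peptide intensities in compound-treated cells against DMSO-treated controls.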

Sequence of UniProt Q9C0C9 (Q9C0C9 whole entry, looked up): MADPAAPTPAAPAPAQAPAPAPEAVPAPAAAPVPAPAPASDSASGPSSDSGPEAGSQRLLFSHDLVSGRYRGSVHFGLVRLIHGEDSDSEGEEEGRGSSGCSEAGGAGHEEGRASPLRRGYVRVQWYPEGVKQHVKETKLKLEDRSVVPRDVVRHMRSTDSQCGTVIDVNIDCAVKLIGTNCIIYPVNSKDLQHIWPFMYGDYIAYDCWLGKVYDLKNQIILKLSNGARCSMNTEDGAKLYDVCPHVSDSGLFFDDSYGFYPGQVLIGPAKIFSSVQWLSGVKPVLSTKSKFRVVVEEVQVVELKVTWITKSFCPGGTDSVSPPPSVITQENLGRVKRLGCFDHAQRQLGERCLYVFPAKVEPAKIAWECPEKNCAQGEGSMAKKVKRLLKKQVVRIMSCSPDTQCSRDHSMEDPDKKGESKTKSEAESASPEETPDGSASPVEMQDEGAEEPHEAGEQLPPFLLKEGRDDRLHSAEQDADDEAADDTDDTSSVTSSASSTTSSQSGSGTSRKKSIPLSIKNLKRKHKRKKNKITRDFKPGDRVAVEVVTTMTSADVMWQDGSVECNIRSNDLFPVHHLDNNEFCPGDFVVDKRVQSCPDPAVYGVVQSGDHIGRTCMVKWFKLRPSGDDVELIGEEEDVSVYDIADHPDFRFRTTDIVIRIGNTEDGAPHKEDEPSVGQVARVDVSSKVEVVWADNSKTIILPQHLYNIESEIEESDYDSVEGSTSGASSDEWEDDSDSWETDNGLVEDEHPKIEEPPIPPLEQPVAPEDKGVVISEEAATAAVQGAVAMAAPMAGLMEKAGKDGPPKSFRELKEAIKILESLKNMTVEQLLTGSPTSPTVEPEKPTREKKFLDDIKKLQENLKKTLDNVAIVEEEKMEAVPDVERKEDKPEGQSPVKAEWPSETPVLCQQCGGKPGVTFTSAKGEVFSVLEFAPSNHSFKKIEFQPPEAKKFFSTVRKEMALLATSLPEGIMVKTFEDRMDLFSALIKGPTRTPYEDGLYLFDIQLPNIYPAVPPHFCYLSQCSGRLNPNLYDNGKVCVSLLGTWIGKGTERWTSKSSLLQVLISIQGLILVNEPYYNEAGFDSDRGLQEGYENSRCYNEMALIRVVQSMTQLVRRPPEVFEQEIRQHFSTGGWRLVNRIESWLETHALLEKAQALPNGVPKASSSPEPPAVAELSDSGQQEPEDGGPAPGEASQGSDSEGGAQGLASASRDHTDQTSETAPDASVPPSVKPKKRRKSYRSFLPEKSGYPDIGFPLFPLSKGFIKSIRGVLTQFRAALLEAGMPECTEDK
Sequence of UniProt Q96CW5 (Q96CW5 whole entry, looked up): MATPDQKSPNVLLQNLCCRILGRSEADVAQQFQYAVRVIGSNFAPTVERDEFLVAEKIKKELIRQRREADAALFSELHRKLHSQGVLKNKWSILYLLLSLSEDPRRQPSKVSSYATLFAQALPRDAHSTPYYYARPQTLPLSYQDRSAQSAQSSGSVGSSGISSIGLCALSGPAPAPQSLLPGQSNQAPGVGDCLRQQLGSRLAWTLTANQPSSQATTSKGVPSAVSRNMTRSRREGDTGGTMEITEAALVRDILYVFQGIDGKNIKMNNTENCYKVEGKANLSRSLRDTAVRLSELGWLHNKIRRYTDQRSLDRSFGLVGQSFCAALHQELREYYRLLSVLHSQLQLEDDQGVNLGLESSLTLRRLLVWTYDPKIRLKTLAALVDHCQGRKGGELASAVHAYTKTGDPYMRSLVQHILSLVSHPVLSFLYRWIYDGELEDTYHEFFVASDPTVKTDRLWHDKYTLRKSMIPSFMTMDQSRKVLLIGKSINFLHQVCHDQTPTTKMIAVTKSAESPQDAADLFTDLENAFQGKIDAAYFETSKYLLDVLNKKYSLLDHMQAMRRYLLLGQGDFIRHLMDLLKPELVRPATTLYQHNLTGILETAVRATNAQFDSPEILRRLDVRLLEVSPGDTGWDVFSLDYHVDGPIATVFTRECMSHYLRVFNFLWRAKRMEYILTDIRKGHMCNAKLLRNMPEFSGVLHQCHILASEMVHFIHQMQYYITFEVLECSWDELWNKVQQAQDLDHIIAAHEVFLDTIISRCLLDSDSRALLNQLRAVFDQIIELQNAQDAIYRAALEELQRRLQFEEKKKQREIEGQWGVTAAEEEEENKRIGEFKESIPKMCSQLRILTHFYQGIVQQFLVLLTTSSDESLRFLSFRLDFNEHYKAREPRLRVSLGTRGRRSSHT
Sequence of UniProt Q8IWV7 (Q8IWV7 whole entry, looked up): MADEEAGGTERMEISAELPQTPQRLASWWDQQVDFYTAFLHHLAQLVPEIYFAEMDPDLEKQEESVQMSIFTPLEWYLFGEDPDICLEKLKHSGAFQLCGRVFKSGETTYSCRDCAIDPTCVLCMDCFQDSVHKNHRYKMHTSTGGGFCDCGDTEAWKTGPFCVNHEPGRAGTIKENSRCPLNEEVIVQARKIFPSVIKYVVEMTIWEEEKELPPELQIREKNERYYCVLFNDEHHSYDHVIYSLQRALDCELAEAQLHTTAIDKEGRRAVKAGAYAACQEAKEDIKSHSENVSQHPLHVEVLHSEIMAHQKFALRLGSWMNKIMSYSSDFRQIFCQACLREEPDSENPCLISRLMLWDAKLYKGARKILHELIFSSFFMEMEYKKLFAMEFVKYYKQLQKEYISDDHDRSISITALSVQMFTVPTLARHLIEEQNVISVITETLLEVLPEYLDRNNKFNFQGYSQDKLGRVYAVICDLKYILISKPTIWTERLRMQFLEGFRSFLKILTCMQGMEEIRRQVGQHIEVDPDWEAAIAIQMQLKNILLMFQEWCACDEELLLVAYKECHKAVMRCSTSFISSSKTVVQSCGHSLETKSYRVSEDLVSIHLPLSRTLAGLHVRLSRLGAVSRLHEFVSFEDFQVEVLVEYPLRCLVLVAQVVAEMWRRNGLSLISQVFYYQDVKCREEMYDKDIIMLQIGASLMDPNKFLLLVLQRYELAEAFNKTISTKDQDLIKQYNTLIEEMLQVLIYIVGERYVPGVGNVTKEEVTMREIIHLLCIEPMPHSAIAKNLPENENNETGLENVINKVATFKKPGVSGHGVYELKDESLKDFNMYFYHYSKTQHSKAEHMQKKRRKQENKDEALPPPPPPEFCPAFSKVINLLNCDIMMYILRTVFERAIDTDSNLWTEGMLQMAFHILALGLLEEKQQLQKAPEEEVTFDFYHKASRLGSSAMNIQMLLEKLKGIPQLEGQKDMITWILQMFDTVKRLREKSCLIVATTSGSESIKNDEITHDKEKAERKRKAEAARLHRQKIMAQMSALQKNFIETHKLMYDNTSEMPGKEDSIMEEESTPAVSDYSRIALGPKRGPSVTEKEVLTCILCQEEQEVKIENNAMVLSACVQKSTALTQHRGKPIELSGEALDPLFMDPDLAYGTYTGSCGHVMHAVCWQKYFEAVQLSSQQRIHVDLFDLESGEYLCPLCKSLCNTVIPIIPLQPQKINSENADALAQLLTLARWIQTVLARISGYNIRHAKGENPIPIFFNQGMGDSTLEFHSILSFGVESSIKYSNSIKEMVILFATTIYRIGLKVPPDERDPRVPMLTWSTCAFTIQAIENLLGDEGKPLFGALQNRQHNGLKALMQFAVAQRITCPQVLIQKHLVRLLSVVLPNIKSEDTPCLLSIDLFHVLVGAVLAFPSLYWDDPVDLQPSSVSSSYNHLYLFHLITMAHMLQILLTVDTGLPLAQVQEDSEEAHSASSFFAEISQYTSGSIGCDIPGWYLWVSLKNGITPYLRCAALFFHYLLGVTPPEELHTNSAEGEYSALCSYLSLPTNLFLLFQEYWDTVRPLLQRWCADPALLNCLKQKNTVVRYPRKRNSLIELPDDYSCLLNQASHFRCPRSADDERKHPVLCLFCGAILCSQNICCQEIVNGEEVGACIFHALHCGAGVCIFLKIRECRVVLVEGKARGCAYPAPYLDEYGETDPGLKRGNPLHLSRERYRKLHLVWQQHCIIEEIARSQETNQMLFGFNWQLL
Sequence of UniProt O43396 (O43396 whole entry, looked up): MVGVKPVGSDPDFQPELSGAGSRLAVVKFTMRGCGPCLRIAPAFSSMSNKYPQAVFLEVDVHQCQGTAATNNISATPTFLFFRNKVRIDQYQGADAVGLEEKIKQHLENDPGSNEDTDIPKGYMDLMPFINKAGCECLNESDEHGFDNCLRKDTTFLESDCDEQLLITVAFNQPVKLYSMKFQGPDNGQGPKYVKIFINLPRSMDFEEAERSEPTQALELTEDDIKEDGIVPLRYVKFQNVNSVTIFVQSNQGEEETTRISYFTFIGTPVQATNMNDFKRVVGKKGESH
Sequence of UniProt O00308 (O00308 whole entry, looked up): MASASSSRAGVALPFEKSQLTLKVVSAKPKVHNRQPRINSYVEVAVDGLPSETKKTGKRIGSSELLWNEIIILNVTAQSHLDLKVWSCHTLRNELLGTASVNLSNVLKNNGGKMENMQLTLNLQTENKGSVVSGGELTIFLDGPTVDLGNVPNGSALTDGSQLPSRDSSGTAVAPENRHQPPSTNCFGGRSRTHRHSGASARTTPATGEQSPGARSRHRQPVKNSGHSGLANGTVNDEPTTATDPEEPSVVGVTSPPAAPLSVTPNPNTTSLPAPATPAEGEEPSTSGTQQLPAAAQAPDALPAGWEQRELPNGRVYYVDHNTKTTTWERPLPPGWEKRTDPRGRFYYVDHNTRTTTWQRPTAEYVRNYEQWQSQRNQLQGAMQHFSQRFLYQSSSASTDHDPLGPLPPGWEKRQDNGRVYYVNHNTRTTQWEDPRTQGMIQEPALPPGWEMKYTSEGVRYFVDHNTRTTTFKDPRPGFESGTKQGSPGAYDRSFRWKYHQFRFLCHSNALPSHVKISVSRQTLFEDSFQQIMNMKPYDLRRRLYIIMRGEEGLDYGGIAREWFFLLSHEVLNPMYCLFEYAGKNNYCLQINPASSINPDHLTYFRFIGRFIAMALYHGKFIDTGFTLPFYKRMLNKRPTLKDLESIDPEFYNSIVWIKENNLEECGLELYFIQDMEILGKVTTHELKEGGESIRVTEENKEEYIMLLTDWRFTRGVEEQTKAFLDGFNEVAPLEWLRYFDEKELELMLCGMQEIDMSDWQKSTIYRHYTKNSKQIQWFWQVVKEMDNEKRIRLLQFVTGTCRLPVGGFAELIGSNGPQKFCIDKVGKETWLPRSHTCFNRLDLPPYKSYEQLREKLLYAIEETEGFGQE

Target	probe-labelled cysteine peptide fold change (10 µM)	probe-labelled cysteine peptide fold change (50 µM)
USP4_Q13107_7_AEGGGCR (UniProt Q13107)	0.644	0.609
TSPYL1_Q9H0U9_375_NQDLICSFFTWFSDHSLPESDK (UniProt Q9H0U9)	0.789	0.39
TRMT1_Q9NXH9_376_FSAACGPPVTPECEHCGQR (UniProt Q9NXH9)	0.157	0.015
TTC27_Q6P3X3_374_NNPVHTLTEVELLAFTSCLLSQPK (UniProt Q6P3X3)	0.253	0.421
WNK1_Q9H4A3_1135_VVECQLETHNR (UniProt Q9H4A3)	0.0982	0.156
VPS29_Q9UBQ0_36+41_IQHILCTGNLCTK (UniProt Q9UBQ0)	0.0402	-0.0827
UBR5_O95071_1942_SHNDEHSDVLPVLDVCSLK (UniProt O95071)	-0.586	-0.263
UBR4_Q5T4S7_4839+4841_QMEELIEEPGLTCCICR (UniProt Q5T4S7)	0.337	0.209
VAV1_P15498_31_VTWDGAQVCELAQALR (UniProt P15498)	0.0648	0.411
WT1_P19544_385_HTGVKPFQCK (UniProt P19544)	-0.144	-0.103
VPS72_Q15906_163_GPHCERPLTQEELLR (UniProt Q15906)	0.0992	-0.085
UBA7_P41226_223_DGDLVTFSGIEGMVELNDCDPR (UniProt P41226)	0.000986	0.0382
TRMT1_Q9NXH9_351_QALVFQCVGCGAFHLQR (UniProt Q9NXH9)	0.147	0.318
VPS13C_Q709C8_2276+2289_GIEHSLIEENCGVVVESIQVTLECGLGHR (UniProt Q709C8)	0.105	-0.00969
UNC45A_Q9H3U1_503_ALVGLCK (UniProt Q9H3U1)	0.0324	0.188
WDR26_Q9H7D7_238_CELTPLK (UniProt Q9H7D7)	-0.0356	-0.0732
TTC14_Q96N46_165_DIAHLEITALCPLR (UniProt Q96N46)	0.0661	0.0914
UAP1L1_Q3KQV9_50_AALLAELALLEPEALREHCR (UniProt Q3KQV9)	0.0804	0.0782
WWP2_O00308_186_HQPPSTNCFGGR (UniProt O00308)	-0.035	-0.168
WDR12_Q9GZL7_185_ALHCCR (UniProt Q9GZL7)	0.0665	0.103
TXNL1_O43396_135+137+149_AGCECLNESDEHGFDNCLR (UniProt O43396)	-0.02	-0.634

Target	probe-labelled cysteine peptide fold change (10 µM)	probe-labelled cysteine peptide fold change (50 µM)
UIMC1_Q96RL1_121_AIAESLNSCRPSDASATR (UniProt Q96RL1)	0.14	-0.0493
TXNIP_Q9H3M7_49_ILACGVAK (UniProt Q9H3M7)	0.365	0.565
WDR91_A4D1P6_246_LGDSELAMVCSQR (UniProt A4D1P6)	-0.0616	-0.273
TYW1B_Q6NUM6_581_ELVDLIPEYEIACEHEHSNCLLIAHR (UniProt Q6NUM6)	0.268	0.256
VPS45_Q9NRW7_359_NLLEVSEVEQELACQNDHSSALQNIK (UniProt Q9NRW7)	0.273	-0.0913
UFC1_Q9Y3C8_116_ICLTDHFKPLWAR (UniProt Q9Y3C8)	-0.522	-0.68
UBAP1_Q9NZ09_243_ATLDFKPLHKPNGFITLPQLGNCEK (UniProt Q9NZ09)	-0.241	-0.382
VCP_P55072_174_VVETDPSPYCIVAPDTVIHCEGEPIKR (UniProt P55072)	0.0996	-0.0884
UACA_Q9BZF9_481_ALALECER (UniProt Q9BZF9)	-0.0367	0.0956
UHRF1_Q96T88_497_TAEQSCDQK (UniProt Q96T88)	0.0456	-0.184
VPS11_Q9H270_586_EAPGCR (UniProt Q9H270)	0.694	1.1
UBE2T_Q9NPD8_86_ICLDVLK (UniProt Q9NPD8)	-0.00663	0.103
TRMT61A_Q96FX7_209_FCSFSPCIEQVQR (UniProt Q96FX7)	-0.023	-0.323
WDFY4_Q6ZS81_835_QWPDLEERMDEGDAAIMHPGVVCIMVR (UniProt Q6ZS81)	-0.279	-0.333
TTC21B_Q7Z4L5_72_QDVSLCSLLALIYAHK (UniProt Q7Z4L5)	0.155	0.138
TTC27_Q6P3X3_514_ETPSLYCLLGDVLGDHSCYDK (UniProt Q6P3X3)	-0.201	-0.392
UAP1L1_Q3KQV9_271_LADPVFIGFCVLQGADCGAK (UniProt Q3KQV9)	-0.0621	-0.144
TXNRD2_Q9NNW7_523_SGLDPTVTGCUG (UniProt Q9NNW7)	-0.465	-2
WDR70_Q9NW82_383_QAHDSGTDTSCVTFSYDGNVLASR (UniProt Q9NW82)	0.312	-0.591
WDR47_O94967_322_SLNPALDGLTCGLTSHDK (UniProt O94967)	0.104	-0.116
UBR4_Q5T4S7_4146_QAACTIVEALATIPSR (UniProt Q5T4S7)	0.0371	-0.0346

Target	probe-labelled cysteine peptide fold change (10 µM)	probe-labelled cysteine peptide fold change (50 µM)
VEZF1_Q14119_327_TCMSEETSNQK (UniProt Q14119)	-0.186	-0.42
UBR5_O95071_1382+1386_LDCFTHCLIVK (UniProt O95071)	0.374	0.564
UBA1_P22314_234_DNPGVVTCLDEAR (UniProt P22314)	0.0251	-0.108
VCPIP1_Q96JH7_219_SQECLIPVHVDGDGHCLVHAVSR (UniProt Q96JH7)	-0.566	-1.68
TUBB1_Q9H4B7_12_MREIVHIQIGQCGNQIGAK (UniProt Q9H4B7)	0.489	0.674
TTLL12_Q14166_418_WGEDNHWICK (UniProt Q14166)	0.0917	0.0468
UBR1_Q8IWV7_1726_LHLVWQQHCIIEEIAR (UniProt Q8IWV7)	-0.0216	0.0386
UFC1_Q9Y3C8_116_ICLTDHFK (UniProt Q9Y3C8)	-0.127	-0.0548
TUBGCP3_Q96CW5_388_TLAALVDHCQGRK (UniProt Q96CW5)	-0.158	-0.0586
VASP_P50552_7_SETVICSSR (UniProt P50552)	0.55	0.717
TTC37_Q6PGP7_600_DFNCWESLGEAYLSR (UniProt Q6PGP7)	0.0103	-0.0643
TXNIP_Q9H3M7_36_VIVEVCEVTR (UniProt Q9H3M7)	0.136	0.375
UNK_Q9C0B0_100_YDEATGLCPEGDECPFLHR (UniProt Q9C0B0)	0.613	0.284
TTC4_O95801_174_HFAEAVNWCDEGLQIDAK (UniProt O95801)	-0.0931	0.216
USP20_Q9Y2K6_8_DLCPHLDSIGEVTKEDLLLK (UniProt Q9Y2K6)	-0.12	-0.352
TXNRD2_Q9NNW7_279_GCAPSR (UniProt Q9NNW7)	0.829	0.386
WDR11_Q9BZH6_411_NSSSGVSPLYSPVSFCGIPVGVLQNK (UniProt Q9BZH6)	-0.0944	-0.0348
TXN2_Q99757_90+93_VVNSETPVVVDFHAQWCGPCK (UniProt Q99757)	-0.411	-1.31
USP19_O94966_1017_LEDKGDTPLELGDDCSLALVWR (UniProt O94966)	-0.14	-0.0111
USP6_P35125_1036_AQAEPINLDSCLR (UniProt P35125)	-0.111	-0.0406
UBE2O_Q9C0C9_598_VQSCPDPAVYGVVQSGDHIGR (UniProt Q9C0C9)	-0.0239	-0.0974

Target	probe-labelled cysteine peptide fold change (10 µM)	probe-labelled cysteine peptide fold change (50 µM)
UBR2_Q8IWV8_1360_ILSDEDKPLFGPLPCR (UniProt Q8IWV8)	-0.139	-0.289
TXNRD1_Q16881_625_QLDSTIGIHPVCAEVFTTLSVTK (UniProt Q16881)	0.301	0.194
TTC28_Q96AY4_726_ALGNLGDIFICK (UniProt Q96AY4)	0.224	0.1
TUBA1B_P68363_213_SKLEFSIYPAPQVSTAVVEPYNSILTTHTTLEHSDCAFMVDNEAIYDICRR<|>TUBA4A_P68366_213_SKLEFSIYPAPQVSTAVVEPYNSILTTHTTLEHSDCAFMVDNEAIYDICRR<|>TUBA1A_Q9BQE3_213_SKLEFSIYPAPQVSTAVVEPYNSILTTHTTLEHSDCAFMVDNEAIYDICRR (UniProt Q9BQE3+P68366+P68363)	0.181	-0.0591
VCP_P55072_105_LGDVISIQPCPDVK (UniProt P55072)	-0.0602	-0.113
TTF2_Q9UNY4_1118_FVCEGTVEEK (UniProt Q9UNY4)	-0.132	-0.00382
WDFY1_Q8IWB7_189_LEQNTCSVITTLK (UniProt Q8IWB7)	0.462	0.551
XPC_Q01831_224_NNICSQPDLHAIGLSIIPAR (UniProt Q01831)	-0.0894	0.0467
UGP2_Q16851_123_LNGGLGTSMGCK (UniProt Q16851)	-0.0886	-0.138
VPS13B_Q7Z7G8_3937_VACDVEVDGVR (UniProt Q7Z7G8)	0.0676	-0.592
TTC30B_Q8N4P2_619_DSVIQECVQFLEHCELHGR (UniProt Q8N4P2)	0.056	0.655
WDFY4_Q6ZS81_1763_HHQEEVLQAGLCTEGALLLLEMLK (UniProt Q6ZS81)	0.571	0.181
TTYH3_Q9C0H2_486_CENTPLIGR (UniProt Q9C0H2)	-0.0936	-0.00547
VPS51_Q9UID3_226_AIQDDCQVITAR (UniProt Q9UID3)	-0.0611	0.0255
URB2_Q14146_1380_LHNVLFSILQCHPK (UniProt Q14146)	0.199	0.859
UBR2_Q8IWV8_1332_VHPNEEDPRVPIMCWGSCAYTIQSIER (UniProt Q8IWV8)	-0.326	-0.616
USP34_Q70CQ2_2033_CQVADMK (UniProt Q70CQ2)	0.0209	0.0671
VPS37A_Q8NEZ2_375_TICHCR (UniProt Q8NEZ2)	0.905	0.772
